Laboratory results as given in PubChem BioAssay (NCATS).
Records with an inconclusive call do not appear. Activity calls are given as the source filed them. The call rests on the fitted dose curve; in most records, active means well fitted curve in the direction sought with a large enough effect; inconclusive means small, poorly fitted or top-dose-only effect, or another doubt; inactive means no such curve, though single readings can be large; an effect the other way counts as inactive or inconclusive.

Key:
[1] = SDT Cancer Cell Toxicity qHTS against the NCATS CANVASS Library (AID 1347365);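 further: SDT canine glioma cells 500 per well in 1536 well plates; nearly all actives have a fitted effect of over 60% in size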
Summary of the method: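 Dispense 500 SDT cells per well; pin-transfer compounds; incubate 72 hr at 37C, 5% CO2, 95% RH; add CellTiterGlo and read luminescence.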

[2] = qHTS for ATAD5 Agonist screened against the NCATS CANVASS Library (AID 1347367);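 further: luciferase reporter driven by ATAD5 which rises upon DNA damage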
Summary of the method: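 HEK293T cells stably carrying an ATAD5-controlled luciferase reporter (2000 cells/well) attached for 5 hr, then received compounds in an 11-point series for 16hr at 37C. Luminescence was read after a 30 min room-temperature reagent step.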

[3] = G06 Cancer Cell Toxicity qHTS against the NCATS CANVASS Library (AID 1347368); further: nearly all actives have a fitted effect of over 60% in size
Summary of the method: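 Cytotoxicity toward canine glioma G06 cells is scored from cellular ATP via luminescence after 72 hr compound exposure at 500 cells/well.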

[4] = MCF7 Cancer Cell Toxicity qHTS against the NCATS CANVASS Library (AID 1347369)
Summary of the method: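 MCF7, 500 cells/well; cpds 11-pt qHTS; 72 hr, 37C/5% CO2; CellTiterGlo ATP luminescence.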

[5] = qHTS for ATAD5 Antagonist screened against the NCATS CANVASS Library (AID 1347370);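 further: HEK293T cells carrying an ATAD5 luciferase reporter co-treated with 10 µM 5-fluorouridine; nearly all actives have a fitted effect of over 65% in size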
Summary of the method: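 HEK293T cells with a stably integrated ATAD5-controlled luciferase reporter were exposed to compounds (11-pt) alongside 10 uM 5-fluorouridine as ATAD5 stabilizer for 16hr at 37C. Viability was read by CellTiter-Fluor fluorescence, then ATAD5 by luminescence.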

[6] = J3T Cancer Cell Toxicity qHTS against the NCATS CANVASS Library (AID 1347371);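 further: J3T is a canine glioma cancer cell line seeded at 500 cells per well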
Summary of the method: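 Viability of the J3T glioma line from dog is scored by ATP luminescence after a 72 hr incubation with natural products.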

[7] = target: Nuclear receptor subfamily 1 group I member 3 (Homo sapiens) (UniProt Q14994); test: qHTS for Constitutive Androstane Receptor (CAR) Antagonist screened against the NCATS CANVASS Library (AID 1347372);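 further: cells stimulated with 50 nM CITCO agonist so inhibition reflects antagonism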
Summary of the method: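 HepG2 cells stably carrying hCAR and CYP2B6-2.2kb luciferase reporter, 2500 cells/well, compound with 50 nM CITCO agonist for 24hr at 37C. ONE-Glo luminescence measured CAR activity; CellTiter-Fluor read viability.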

[8] = target: Nuclear receptor subfamily 1 group I member 3 (Homo sapiens) (UniProt Q14994); test: qHTS for Constitutive Androstane Receptor (CAR) Agonist screened against the NCATS CANVASS Library (AID 1347373);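 further: every well also contained 1.5 µM PK11195 alongside the test compound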
From the text: Natural products and their derivatives continue to be wellsprings of nascent therapeutic potential. However, many laboratories have limited resources for biological evaluation, leaving their previously isolated or synthesized compounds largely or completely untested. To address this issue, the Canvass library of natural products was assembled (https://tripod.nih.gov/canvass), in collaboration with academic and industry researchers, for quantitative high-throughput screening (qHTS) across a diverse set of cell-based and biochemical assays. […] The library was formatted into 1536-well plates and evaluated in 50 qHTS (in an 11-pnt concentration series) bioassays with broad scope of disease-relevant mechanisms. The resulting data set from 50 different assays was then systematically analyzed to identify overall trends and specific natural products with interesting biological activities. […]
Material: A double-stable (hCAR and CYP2B6-2.2kb) transfected cell line, derived from human hepatoma (HepG2) cells, was utilized for the duration of the quantitative high-throughput screens. […] A first readout of fluorescence signal was acquired via the ViewLux (PerkinElmer) plate reader using a FITC dichroic mirror, excitation 405/10 nm filter, and emission 540/25 nm filter; and using 65 light energy, 1 second exposure, and 2x binning settings. […]

[9] = KB-3-1 Cancer Cell Toxicity qHTS against the NCATS CANVASS Library (AID 1347366); conditions: KB-3-1 viability, CellTiter-Glo luminescence, 72 h; at 46.1 µM (top of the series); further: nearly all actives have a fitted effect of over 75% in size
From the text: Natural products and their derivatives continue to be wellsprings of nascent therapeutic potential. However, many laboratories have limited resources for biological evaluation, leaving their previously isolated or synthesized compounds largely or completely untested. To address this issue, the Canvass library of natural products was assembled (https://tripod.nih.gov/canvass), in collaboration with academic and industry researchers, for quantitative high-throughput screening (qHTS) across a diverse set of cell-based and biochemical assays. The pure (>85% purity by liquid chromatography/mass spectrometry [LC/MS]) Canvass library of 346 natural products were submitted by 45 academic laboratories and companies around the world. We collected pure natural products to circumvent deconvolution and structure elucidation due to time and resource limitations. The library was formatted into 1536-well plates and evaluated in 50 qHTS (in an 11-pnt concentration series) bioassays with broad scope of disease-relevant mechanisms. The resulting data set from 50 different assays was then systematically analyzed to identify overall trends and specific natural products with interesting biological activities. […]
Cancer Cell Toxicity qHTS protocol 1. […] Luminescence signal was acquired via the ViewLux plate reader (PerkinElmer) using a clear emission filter, 1 sec exposure, and 1x binning settings.

[10] = qHTS for Hypoxia signaling pathway (HIF-1) antagonists against the NCATS CANVASS Library (AID 1347374);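 further: HRE-bla ME-180 cells stimulated with cobalt chloride to stabilize HIF-1alpha; nearly all actives have a fitted effect of over 60% in size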
Summary of the method: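 HRE-bla ME-180 cells (2,000/well, 0.5% dialyzed FBS) were pre-incubated 5 h, then given an 11-point compound series plus CoCl2 (60 uM solution as added) for 17 h at 37C. CCF4 β-lactamase read (ex 405, em 460/530 nm) after 2 h at RT.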

Measured: outcome

Nuclear receptor subfamily 1 group I member 3 (Homo sapiens), sequence (Q14994 whole entry, looked up): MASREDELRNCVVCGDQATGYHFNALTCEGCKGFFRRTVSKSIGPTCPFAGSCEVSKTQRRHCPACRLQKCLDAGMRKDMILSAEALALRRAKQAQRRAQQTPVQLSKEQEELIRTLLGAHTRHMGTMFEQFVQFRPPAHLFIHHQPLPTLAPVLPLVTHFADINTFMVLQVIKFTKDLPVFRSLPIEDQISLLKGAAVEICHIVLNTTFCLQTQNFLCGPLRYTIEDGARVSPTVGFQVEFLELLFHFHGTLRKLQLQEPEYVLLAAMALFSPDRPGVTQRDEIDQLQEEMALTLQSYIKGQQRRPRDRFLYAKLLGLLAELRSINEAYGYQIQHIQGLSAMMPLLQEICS

C=C(C)[C@@H]1CC[C@]2(C(=O)O)CC[C@]3(C)[C@H](CC[C@@H]4[C@@]5(C)CC[C@H](O)C(C)(C)[C@@H]5CC[C@]43C)[C@@H]12
not listed: [9] | [10]
inactive: all other assays above

O=c1c(O)c(-c2ccc(O)c(O)c2)oc2cc(O)ccc12
not listed: [1] | [3]
inactive: all other assays above
